# FBW7 act: human FBW7 E3 ligase activation, primary screen | AlphaScreen FBW7–phospho-cyclin E peptide binding, activator screen | normalized activity (activation), % at 26.1 µM | 0.13% of 650,000 active | Q969H0 | AID 1259310; in the data active = normalized activity above about 1.9%;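 note: purified mutant Fbw7 with reduced substrate affinity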
# Target sequence (Q969H0 whole entry, looked up): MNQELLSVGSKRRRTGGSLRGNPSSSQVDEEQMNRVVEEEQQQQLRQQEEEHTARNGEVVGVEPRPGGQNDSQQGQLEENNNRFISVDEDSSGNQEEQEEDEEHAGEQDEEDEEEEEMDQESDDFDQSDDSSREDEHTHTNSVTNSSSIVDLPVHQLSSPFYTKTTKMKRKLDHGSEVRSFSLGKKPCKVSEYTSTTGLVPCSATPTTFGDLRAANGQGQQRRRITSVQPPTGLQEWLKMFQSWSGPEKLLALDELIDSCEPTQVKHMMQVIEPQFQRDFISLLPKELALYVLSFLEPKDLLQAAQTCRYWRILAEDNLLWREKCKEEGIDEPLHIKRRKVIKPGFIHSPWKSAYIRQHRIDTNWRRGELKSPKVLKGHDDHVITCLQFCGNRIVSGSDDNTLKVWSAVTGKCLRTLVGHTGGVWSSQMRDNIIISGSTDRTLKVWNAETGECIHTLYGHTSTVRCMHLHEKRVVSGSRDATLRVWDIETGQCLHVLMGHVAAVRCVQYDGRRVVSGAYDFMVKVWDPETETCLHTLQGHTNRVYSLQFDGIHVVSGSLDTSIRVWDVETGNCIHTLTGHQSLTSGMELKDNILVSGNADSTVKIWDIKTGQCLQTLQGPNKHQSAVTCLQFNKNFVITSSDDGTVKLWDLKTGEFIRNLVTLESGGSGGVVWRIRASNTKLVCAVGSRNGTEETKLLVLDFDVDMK
# GPR151 ag: human GPR151 activation; PathHunter beta-arrestin GPR151 cells, luminescence; 1% of 650,000 active; Q8TDV0; AID 1508602; activation, % at 11.2 µM; in the data active = activation above about 4.9%;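 note: 0% = median of compound wells and 100% = cells with positive control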
# MITF inh: human MITF inhibition, primary screen; O75030; AlphaScreen MITF homodimerization, bead proximity signal; inhibition, % at 2.6 µM; 0.91% of 650,000 active; AID 1259374; in the data active = inhibition above about 50%;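 note: 0% = vehicle wells with protein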
# TEAD-YAP inh: TEAD-YAP interaction inhibition; HEK-TIYL cells, TEAD-Gal4/YAP UAS-luciferase luminescence; inhibition, % at 9.12 µM; 1.4% of 640,000 active; in the data active = inhibition above about 32%;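 note: 0% = median of test compound wells and 100% = reference inhibitor wells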
# Numbers without * were called inactive. An excerpt weighted towards active compounds, which were near 3.5% of everything screened.
SMILES,FBW7 act,GPR151 ag,MITF inh,TEAD-YAP inh
COC(CN(C)C1=NC(=O)/C(=C\c2ccc(SC)cc2)S1)OC,0,-1,5,42*
COc1ccccc1C(=O)Nc1cccc(N2CCC(NCCc3cccs3)CC2)c1,0,-1,20,51*
C=CCOc1ccc(/C=C2/C(=O)ON=C2c2ccccc2)cc1,0,0,65*,-2
CCC1C(=O)NCCN1Cc1ccc2c(c1)CN(Cc1c(C)nc3sccn13)CCO2 (configuration not stated),0,2,-2,35*
CCOC(=O)C1=C(O)/C(=C/c2ccc(OC)c(O)c2)SC1=Nc1ccc([N+](=O)[O-])cc1,0,0,5,6
Cc1cc(C)n2nc(CNC(=O)Nc3ccc(F)cc3)nc2n1,0,0,-2,-6
O=C(Nc1ccc(Oc2ccccc2)cc1)c1ccc(F)c(S(=O)(=O)NC2CCCCC2)c1,0,-2,11,58*
COc1ccc(NC(=O)COc2ccc(/C=N/NC(=S)NC(C)C)cc2OC)cc1,0,-1,6,33*
COc1ccc(/C=N/NC(=O)COc2cc(C)ccc2C(C)C)cc1O,0,1,1,63*
COc1ccc(NC(=O)c2cc(C(C)C)n(-c3nc4ccccc4s3)n2)cc1OC,0,0,-7,56*
COc1ccc(-n2[nH]c(C)c(N=O)c2=O)cc1,0,1,3,39*
O=C(N/N=C/c1ccc([N+](=O)[O-])cc1)c1cccs1,0,0,-3,-40
COCc1cc(CN2CCN3C(=O)[C@H](Cc4ccc(O)cc4)NC(=O)[C@H]3C2)ccc1OC,1,0,16,3
Cc1c(C(=O)N2CCCC2)sc2ncnc(N(C)c3ccccc3)c12,0,1,9,-4
OCCN1CCN(Cc2ccc(OCc3ccccc3)cc2)CC1,0,1,28,10
Cn1nc(CC(=O)Nc2ccc(Oc3ccccc3)cc2)c2ccccc2c1=O,0,3,5,40*
Cn1cnc([N+](=O)[O-])c1S(=O)CC#N (configuration not stated),0,0,14,56*
Cc1cc(C)c(OCCOCCNC(C)C)c(C)c1,0,2,41,-3
Cn1cc(-c2nc(Nc3ccc(-n4cnc(N5CCC(O)CC5)n4)cc3)ncc2Cl)cn1,0,-1,24,72*
Cn1cccc1CN1CCN(Cc2ccc(Br)cc2)CC1,0,1,45,-8
CN(CC(=O)Nc1cccc(F)c1)CC(=O)Nc1ccc2c(c1)OC(F)(F)O2,1,-2,-7,14
COc1ccccc1Oc1ccc(S(=O)(=O)Nc2ccc3c(c2)OCCO3)cc1,0,2,13,44*
CCOC(=O)CSC1=C(C#N)C(c2ccc(C)s2)CC(=O)N1 (configuration not stated),0,-1,20,54*
Cc1cccc(-n2ncc3c(N4CCOCC4)ncnc32)c1,0,-7,-1,93*
CCOc1ccccc1N1C(=O)NC(=O)/C(=C/c2ccco2)C1=O,-1,1,38,-3
SMILES,FBW7 act,GPR151 ag,MITF inh,TEAD-YAP inh
Cn1cc(-c2ccc(Nc3ncc4ccc(-c5cnn(CCN6CCOCC6)c5)cc4n3)cc2)cn1,0,0,3,51*
Brc1ccc(-c2cn3c4ccccc4nc3n2CCCN2CCCCC2)cc1,2.2*,-2,7,-2
CCOc1c(Br)cc(C(=O)NN)cc1OC,0,1,-1,52*
COc1ccc([N+](=O)[O-])cc1S(=O)(=O)N1CC2C3C=CC(C3)C2C1 (configuration not stated),0,-1,-2,0
C/C(=C\c1ccco1)CN1CCC(N2CCC(C(=O)NCC3CCCO3)CC2)CC1 (configuration not stated),0,0,16,-7
COc1ccc(OCCOCCN2CCN(C)CC2)cc1,0,-1,12,4
C/C=C/c1ccc(OCCCCN2CC(C)OC(C)C2)c(OC)c1 (configuration not stated),0,1,32,-10
COc1cccc(S(=O)(=O)Nc2ccc3c(c2)OCCO3)c1,0,0,1,33*
Cc1nonc1OCCCNc1ccc([N+](=O)[O-])cc1,1,-1,4,17
O=C(Nn1c(C2CCCCC2)nc2ccccc2c1=O)c1ccc(F)cc1Cl,1,1,19,-7
COc1ccc(-c2csc(NC(=O)c3ccc(S(=O)(=O)N4CCOCC4)cc3)n2)c(OC)c1,0,0,-12,41*

# Compound activity (PubChem BioAssay)
